According to the supplement of paper PMC11732987, “Enantioselective OTUD7B fragment discovery through chemoproteomics screening and high-throughput optimisation” (Communications Chemistry, 2025):

Experiments:
Experiment in all cases: log2 ratio of Biotin-Ahx-Ub-VS probe labelling (fragment/DMSO); higher = less target engagement (more negative = stronger competition), active = hit call of the paper (q ≤ 0.05, log2 ratio ≤ -1)
Conditions in all cases: compound concentration: 200 uM; treatment time: 3 h
[1] = target: T1, USP19 (UniProt O94966)
T1 sequence (whole entry): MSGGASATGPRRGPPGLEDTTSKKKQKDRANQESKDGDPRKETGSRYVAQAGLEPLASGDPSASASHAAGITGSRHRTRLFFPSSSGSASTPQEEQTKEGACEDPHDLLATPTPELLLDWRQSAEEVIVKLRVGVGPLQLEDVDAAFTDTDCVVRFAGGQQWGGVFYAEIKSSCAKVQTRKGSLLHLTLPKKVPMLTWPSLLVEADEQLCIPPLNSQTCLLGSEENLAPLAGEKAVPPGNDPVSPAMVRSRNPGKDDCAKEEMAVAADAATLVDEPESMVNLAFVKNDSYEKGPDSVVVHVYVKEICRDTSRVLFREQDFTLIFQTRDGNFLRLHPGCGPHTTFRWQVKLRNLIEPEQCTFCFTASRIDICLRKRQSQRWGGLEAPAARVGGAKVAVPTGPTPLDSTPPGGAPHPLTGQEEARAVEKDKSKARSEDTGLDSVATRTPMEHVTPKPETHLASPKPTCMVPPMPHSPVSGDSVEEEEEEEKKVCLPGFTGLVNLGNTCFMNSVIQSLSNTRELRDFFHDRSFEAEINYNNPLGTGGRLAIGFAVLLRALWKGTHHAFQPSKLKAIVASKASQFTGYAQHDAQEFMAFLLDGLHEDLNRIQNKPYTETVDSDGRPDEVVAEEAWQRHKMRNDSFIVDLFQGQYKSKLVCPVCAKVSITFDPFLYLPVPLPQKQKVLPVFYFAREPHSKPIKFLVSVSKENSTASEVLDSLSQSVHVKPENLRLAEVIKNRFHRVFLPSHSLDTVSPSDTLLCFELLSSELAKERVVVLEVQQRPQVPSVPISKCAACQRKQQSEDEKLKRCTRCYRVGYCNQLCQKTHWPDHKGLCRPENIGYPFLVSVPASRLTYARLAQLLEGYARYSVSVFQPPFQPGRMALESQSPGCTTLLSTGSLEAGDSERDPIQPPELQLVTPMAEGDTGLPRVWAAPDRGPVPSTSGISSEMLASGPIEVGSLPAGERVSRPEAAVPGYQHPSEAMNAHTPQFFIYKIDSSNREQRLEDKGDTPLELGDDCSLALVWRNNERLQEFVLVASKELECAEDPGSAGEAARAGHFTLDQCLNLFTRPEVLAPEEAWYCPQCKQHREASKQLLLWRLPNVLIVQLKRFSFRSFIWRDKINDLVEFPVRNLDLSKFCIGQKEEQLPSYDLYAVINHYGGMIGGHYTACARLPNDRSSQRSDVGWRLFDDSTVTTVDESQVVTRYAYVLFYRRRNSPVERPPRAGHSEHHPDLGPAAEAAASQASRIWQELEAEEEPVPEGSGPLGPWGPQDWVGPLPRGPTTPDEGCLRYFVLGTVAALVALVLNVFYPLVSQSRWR
In short: (§1)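 Each value is an average log2 ratio of fragment to vehicle, tested by unpaired t-test. The underlying Spectronaut label-free quantities were global-median-normalised, and only proteins with ≥2 unique peptides were included. Triplicate HEK293T lysate samples (495 µg) were exposed to fragment at 200 µM or vehicle for 3 h, then to Biotin-Ahx-Ub-VS at 0.5 µM final for 1 h, before NeutrAvidin enrichment of labelled DUBs, LysC and trypsin digestion, and diaPASEF LC-MS/MS.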

[2] = target: T2, USP22 (UniProt Q9UPT9)
T2 sequence (whole entry): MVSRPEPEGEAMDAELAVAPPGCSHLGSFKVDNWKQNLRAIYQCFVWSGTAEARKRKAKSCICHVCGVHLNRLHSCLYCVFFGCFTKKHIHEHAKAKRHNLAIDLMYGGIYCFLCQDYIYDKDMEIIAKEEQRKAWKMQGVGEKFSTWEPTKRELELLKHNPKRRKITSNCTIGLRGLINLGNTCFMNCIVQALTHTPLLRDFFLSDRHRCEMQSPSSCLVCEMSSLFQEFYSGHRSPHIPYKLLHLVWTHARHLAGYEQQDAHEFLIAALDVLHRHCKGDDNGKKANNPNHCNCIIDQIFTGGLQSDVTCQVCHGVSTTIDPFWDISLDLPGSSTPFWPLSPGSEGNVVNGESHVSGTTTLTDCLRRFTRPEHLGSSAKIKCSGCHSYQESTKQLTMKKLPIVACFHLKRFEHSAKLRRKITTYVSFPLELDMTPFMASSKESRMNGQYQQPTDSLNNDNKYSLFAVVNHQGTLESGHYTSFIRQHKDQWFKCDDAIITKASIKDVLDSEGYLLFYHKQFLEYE
In short: as §1

[3] = target: USP24 (UniProt Q9UPU5)
In short: as §1

[4] = target: T3, USP25 (UniProt Q9UHP3)
T3 sequence (whole entry): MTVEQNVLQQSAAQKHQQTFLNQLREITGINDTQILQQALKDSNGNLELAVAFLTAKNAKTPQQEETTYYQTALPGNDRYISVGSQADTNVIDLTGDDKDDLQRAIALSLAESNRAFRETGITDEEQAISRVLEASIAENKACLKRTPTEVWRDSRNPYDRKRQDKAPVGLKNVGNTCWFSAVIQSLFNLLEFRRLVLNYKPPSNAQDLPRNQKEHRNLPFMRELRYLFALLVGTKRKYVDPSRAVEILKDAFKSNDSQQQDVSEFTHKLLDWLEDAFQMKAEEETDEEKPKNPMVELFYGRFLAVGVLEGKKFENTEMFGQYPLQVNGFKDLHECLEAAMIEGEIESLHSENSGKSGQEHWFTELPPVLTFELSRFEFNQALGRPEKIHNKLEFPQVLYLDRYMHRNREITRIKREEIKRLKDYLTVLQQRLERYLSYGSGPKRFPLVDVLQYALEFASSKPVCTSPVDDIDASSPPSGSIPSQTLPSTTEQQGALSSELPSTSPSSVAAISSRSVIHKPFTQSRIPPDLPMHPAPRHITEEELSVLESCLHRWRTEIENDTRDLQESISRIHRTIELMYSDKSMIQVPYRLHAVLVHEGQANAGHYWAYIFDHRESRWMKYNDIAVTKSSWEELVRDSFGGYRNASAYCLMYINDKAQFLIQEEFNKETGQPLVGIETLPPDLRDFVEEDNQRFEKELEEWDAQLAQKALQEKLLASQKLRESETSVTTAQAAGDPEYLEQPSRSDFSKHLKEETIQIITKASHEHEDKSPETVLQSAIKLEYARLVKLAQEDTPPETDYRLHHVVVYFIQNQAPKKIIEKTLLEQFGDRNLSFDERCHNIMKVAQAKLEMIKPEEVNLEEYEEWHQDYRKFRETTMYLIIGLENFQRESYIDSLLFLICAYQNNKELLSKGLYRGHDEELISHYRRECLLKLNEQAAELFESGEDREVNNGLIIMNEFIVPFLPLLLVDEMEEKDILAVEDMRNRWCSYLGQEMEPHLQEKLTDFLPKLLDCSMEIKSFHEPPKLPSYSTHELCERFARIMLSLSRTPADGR
In short: as §1

[5] = target: T4, USP28 (UniProt Q96RU2)
T4 sequence (whole entry): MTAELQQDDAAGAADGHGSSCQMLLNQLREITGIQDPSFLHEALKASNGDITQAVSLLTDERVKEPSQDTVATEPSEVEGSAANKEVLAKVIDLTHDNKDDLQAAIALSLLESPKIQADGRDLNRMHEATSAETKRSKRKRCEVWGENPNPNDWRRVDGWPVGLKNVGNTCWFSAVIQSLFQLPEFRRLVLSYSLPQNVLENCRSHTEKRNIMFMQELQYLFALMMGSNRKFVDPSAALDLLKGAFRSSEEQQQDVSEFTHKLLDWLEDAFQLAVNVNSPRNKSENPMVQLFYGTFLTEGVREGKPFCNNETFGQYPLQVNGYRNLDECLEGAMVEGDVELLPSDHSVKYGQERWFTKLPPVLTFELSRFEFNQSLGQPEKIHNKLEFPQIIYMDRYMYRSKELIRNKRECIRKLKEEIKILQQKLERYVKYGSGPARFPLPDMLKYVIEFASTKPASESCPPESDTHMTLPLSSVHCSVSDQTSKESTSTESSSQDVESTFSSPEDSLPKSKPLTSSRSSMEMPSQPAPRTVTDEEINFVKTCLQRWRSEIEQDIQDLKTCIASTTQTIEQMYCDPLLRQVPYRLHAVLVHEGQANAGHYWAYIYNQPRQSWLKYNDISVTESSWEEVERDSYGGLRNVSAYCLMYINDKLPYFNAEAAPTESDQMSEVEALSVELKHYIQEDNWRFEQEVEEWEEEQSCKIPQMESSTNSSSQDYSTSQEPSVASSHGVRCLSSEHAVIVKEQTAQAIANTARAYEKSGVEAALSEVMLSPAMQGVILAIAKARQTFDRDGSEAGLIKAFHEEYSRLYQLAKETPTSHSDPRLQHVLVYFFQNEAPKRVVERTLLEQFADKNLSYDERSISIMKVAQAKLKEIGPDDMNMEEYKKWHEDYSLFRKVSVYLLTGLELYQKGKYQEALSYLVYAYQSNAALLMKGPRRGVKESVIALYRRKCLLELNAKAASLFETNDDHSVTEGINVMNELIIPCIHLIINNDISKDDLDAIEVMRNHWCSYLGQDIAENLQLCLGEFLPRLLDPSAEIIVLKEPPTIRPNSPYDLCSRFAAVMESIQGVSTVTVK
In short: as §1

Measured: log2 ratio of Biotin-Ahx-Ub-VS probe labelling

Chain of USP24 (Q9UPU5 whole entry): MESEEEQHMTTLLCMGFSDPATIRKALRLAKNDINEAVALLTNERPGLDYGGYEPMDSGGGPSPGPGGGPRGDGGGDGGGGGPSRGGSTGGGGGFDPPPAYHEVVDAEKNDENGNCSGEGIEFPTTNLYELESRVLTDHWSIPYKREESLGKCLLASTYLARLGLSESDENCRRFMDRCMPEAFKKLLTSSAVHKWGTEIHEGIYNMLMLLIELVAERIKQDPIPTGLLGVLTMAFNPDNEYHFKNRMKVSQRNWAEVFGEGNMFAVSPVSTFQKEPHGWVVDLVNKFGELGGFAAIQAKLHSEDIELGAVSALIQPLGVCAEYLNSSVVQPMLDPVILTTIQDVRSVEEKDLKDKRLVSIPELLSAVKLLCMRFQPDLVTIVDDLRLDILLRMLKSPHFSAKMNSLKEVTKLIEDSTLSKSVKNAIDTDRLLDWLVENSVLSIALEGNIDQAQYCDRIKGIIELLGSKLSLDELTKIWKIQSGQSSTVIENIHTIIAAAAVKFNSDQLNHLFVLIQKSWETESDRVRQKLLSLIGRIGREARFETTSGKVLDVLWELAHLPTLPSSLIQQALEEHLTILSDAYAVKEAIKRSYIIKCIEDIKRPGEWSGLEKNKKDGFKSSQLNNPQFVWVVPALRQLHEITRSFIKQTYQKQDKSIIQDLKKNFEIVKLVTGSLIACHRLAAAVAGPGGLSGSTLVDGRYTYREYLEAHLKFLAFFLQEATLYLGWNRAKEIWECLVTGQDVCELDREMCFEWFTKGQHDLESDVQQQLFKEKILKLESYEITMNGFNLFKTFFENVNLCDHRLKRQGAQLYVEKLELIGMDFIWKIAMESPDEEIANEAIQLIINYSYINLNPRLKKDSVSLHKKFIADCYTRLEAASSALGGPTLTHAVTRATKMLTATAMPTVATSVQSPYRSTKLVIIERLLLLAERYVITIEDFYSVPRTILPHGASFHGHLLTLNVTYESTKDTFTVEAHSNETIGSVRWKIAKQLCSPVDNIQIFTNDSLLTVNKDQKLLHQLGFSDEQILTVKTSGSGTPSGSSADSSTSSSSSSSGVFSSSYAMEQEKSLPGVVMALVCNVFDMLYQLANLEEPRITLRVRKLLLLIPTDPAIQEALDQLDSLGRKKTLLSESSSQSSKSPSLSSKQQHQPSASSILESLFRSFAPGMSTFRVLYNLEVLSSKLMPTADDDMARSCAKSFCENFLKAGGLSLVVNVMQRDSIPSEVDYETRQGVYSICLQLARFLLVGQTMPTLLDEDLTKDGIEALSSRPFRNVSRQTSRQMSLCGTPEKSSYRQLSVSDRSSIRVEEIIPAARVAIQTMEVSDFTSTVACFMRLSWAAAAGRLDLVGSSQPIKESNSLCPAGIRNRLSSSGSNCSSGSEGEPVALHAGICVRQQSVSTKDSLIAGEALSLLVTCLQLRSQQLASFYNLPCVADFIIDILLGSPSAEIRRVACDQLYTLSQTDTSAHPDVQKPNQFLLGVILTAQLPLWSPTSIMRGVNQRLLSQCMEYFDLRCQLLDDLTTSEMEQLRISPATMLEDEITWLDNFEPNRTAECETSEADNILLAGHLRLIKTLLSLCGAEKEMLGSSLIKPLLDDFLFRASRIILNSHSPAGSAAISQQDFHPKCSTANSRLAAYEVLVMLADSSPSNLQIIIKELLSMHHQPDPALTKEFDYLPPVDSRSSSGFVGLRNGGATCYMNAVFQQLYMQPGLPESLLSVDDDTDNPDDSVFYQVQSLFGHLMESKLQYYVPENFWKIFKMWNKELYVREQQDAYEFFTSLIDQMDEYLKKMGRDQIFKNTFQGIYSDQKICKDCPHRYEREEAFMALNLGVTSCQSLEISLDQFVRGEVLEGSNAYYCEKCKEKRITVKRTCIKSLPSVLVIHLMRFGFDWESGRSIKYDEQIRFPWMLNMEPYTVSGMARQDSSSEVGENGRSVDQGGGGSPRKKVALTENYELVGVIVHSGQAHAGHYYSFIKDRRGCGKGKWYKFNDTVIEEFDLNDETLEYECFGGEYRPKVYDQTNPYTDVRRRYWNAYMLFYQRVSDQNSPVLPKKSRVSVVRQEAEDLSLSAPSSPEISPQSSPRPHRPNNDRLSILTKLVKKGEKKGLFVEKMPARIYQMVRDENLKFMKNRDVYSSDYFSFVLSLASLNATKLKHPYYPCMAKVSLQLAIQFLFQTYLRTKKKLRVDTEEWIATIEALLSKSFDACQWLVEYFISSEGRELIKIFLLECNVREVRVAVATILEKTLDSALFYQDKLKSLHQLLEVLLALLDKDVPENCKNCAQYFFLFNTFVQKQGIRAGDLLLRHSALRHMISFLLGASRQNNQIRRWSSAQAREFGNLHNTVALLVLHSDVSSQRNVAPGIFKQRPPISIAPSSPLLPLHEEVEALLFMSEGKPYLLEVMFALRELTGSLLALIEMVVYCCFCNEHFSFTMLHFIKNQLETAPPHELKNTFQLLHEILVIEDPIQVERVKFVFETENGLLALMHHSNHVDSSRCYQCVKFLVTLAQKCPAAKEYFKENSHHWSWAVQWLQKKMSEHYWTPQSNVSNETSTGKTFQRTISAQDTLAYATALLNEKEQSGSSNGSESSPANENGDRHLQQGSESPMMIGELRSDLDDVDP

Cc1nnc(C(NC(=O)CCl)c2ccccc2)n1C (stereo not given)
inactive: [1] 0.626 | [2] 0.332 | [3] 0.636 | [4] 0.465 | [5] 0.507
